These results are taken from PubChem BioAssay.

Assay [1] in a line: stimulators of insulin release from INS-1E, primary screen, cell-based, 5 mM glucose, NPC library (AID 1117329;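 active means compound raises insulin release from rat beta cells at 5 mM glucose, no numeric limit stated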). Particulars: rat INS-1E insulin secretion, at 10 µM, stronger effect = higher value.
The nature of assay [2]: growth inhibition of GSK3B-pretreated HCT116 cells – cell-based, CellTiter-Glo, 0.2 to 20 µM (AID 1117336;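 active means compounds lowering colon cancer cell viability after pretreatment blocking the GSK3B kinase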). The conditions noted are these: HCT116 viability after GSK3B inhibitor, at 20 µM, stronger effect = higher value. In general terms: Cellular ATP, detected with luciferase, serves as a proxy for viable cell number.
Assay [3] can be described thus: inhibition of endothelial tube formation, primary screen, imaging, VEGF stimulated, CD31 staining, tube area, NPC library (AID 1117340;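 active means compound that reduces growth-factor-driven endothelial tube area in a mixed cell culture, no cutoff stated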). Particulars: VEGF-stimulated ADSC/ECFC co-culture, at 10 µM, stronger effect = higher value.
The nature of assay [4]: GLP1 release stimulators, primary, NCI-H716, NPC library (AID 1117341;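 active means compound raises GLP1 secretion from the human gut endocrine cells, with no numeric limit stated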). Particulars: NCI-H716 cells, at 10 µM, stronger effect = higher value.
Assay [5] can be described thus: HCT116 colon cancer cell growth inhibition, primary screen, CellTiter-Glo luminescence, NPC library (AID 1117342;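 active means compounds that lower survival of HCT116 colon cancer cells in the luminescence readout, no numeric limit stated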). Particulars: at 20 µM (top of the series).
A short description of assay [6]: reduced SW480 viability measured with CellTiter-Glo, NPC library, primary (AID 1117343). Particulars: CellTiter-Glo luminescence; at 20 µM (top of the series).
The nature of assay [7]: NPC library primary testing for decreased DLD-1 cell viability via CellTiter-Glo (AID 1117346;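 active means compounds that lower survival of DLD-1 colon cancer cells in the luminescence readout, no cutoff given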). The conditions noted are these: DLD-1 viability, CellTiter-Glo luminescence; at 20 µM (top of the series).
Assay [8] addresses 6-phosphogluconate dehydrogenase, decarboxylating (Homo sapiens) (UniProt P52209). Briefly: inhibition of human phosphogluconate dehydrogenase – biochemical, recombinant enzyme, NADPH absorbance, primary screen (AID 1159550;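 active means at least 20% inhibition of 6-phosphogluconate dehydrogenase activity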). Particulars: recombinant 6PGD, NADPH absorbance 341 nm; at 10 µM; stronger effect = higher value.

Unmarked numbers belong to inactive results. The source made the active and inactive calls.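 How the source made its calls, unless noted: active means compounds that lower viability of the colon cancer cells in the luminescence readout, with no numeric limit stated; inactive means the rest.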

6-phosphogluconate dehydrogenase, decarboxylating (Homo sapiens), sequence (P52209 whole entry, looked up): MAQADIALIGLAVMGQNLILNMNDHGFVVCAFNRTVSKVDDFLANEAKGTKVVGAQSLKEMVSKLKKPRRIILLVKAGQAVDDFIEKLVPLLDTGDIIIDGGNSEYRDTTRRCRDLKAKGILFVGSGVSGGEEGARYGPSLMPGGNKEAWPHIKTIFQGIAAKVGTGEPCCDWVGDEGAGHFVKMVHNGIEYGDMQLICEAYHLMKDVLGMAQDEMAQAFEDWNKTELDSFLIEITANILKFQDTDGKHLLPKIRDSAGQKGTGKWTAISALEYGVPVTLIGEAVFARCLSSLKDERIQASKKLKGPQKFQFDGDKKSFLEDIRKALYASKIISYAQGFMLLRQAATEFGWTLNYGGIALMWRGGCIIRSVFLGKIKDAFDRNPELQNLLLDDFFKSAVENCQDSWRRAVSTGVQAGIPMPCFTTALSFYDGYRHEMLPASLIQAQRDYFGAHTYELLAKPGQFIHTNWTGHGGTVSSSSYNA

Turning to `COc1cc(C(=O)NCc2ccc(OCCN(C)C)cc2)cc(OC)c1OC`, in assay [1], the insulin secretion stimulation was 2.5%. Also, in assay [2], the viability decrease was 19.5%. In addition, the tube area decrease in assay [3] is 16.6%. For the same compound, in assay [4], the GLP1 secretion stimulation is -2.4%. For the same compound, in assay [5], the inhibition of viability was -8.75%. Further, the values for the viability decrease (inhibition) in assay [6] and in assay [7] were -11.4% and -8.9%, respectively. For the same compound, in assay [8], the inhibition is 10.5%.
As to `C[C@H](N)[C@H](O)c1cccc(O)c1`, the insulin secretion stimulation in assay [1] was -3.4%. The viability decrease in assay [2] is -13.4%. Besides, the tube area decrease in assay [3] was 12.1%. Besides, the GLP1 secretion stimulation in assay [4] was -3.4%. Moreover, in assay [5], the inhibition of viability is -3.1%. Besides, the viability decrease (inhibition) was 37.4% in assay [6] and 1.5% in assay [7]. In assay [8], the inhibition was 13.9%.
As to `Cc1cc(C)nc(NS(=O)(=O)c2ccc(N)cc2)n1`, in assay [1], the insulin secretion stimulation was 0.4%. Further, in assay [2], the viability decrease is -0.3%. In addition, the tube area decrease in assay [3] is -24.8%. Also, the GLP1 secretion stimulation in assay [4] is 1.6%. In addition, the inhibition of viability in assay [5] was -12.6%. The viability decrease (inhibition) is 35.5% in assay [6] and 6.75% in assay [7]. Also, the inhibition in assay [8] was 1.62%.
With `CCn1cc(C(=O)O)c(=O)c2cc(F)c(N3CCNC(C)C3)c(F)c21` (centres undefined), the insulin secretion stimulation in assay [1] is 1.7%. The viability decrease in assay [2] is 15.3%. Moreover, the tube area decrease in assay [3] was -13.3%. Besides, the GLP1 secretion stimulation in assay [4] is -0.4%. In addition, the inhibition of viability in assay [5] was 0.55%. Also, the figures for the viability decrease (inhibition) in assay [6] and in assay [7] were -10.7% and -20.1%, respectively. The inhibition in assay [8] was -3.66%.
On to `O=C(O)c1ccccc1C(=O)Nc1ccc(S(=O)(=O)Nc2nccs2)cc1`, for which the insulin secretion stimulation in assay [1] was -2.1%. Also, the viability decrease in assay [2] is -13.1%. The tube area decrease in assay [3] is 3.3%. In addition, the GLP1 secretion stimulation in assay [4] is 1.4%. Also, in assay [5], the inhibition of viability is -16.3%. Moreover, the viability decrease (inhibition) was 20.3% in assay [6] and -5.15% in assay [7]. Moreover, the inhibition in assay [8] is 5.34%.
Consider `CN(C)/N=N/c1nc[nH]c1C(N)=O`, for which the insulin secretion stimulation in assay [1] was 1.8%. Besides, in assay [2], the viability decrease is -107%. In assay [3], the tube area decrease was 85.4% (active). Further, in assay [4], the GLP1 secretion stimulation is -1.3%. Besides, the inhibition of viability in assay [5] was -2.45%. Besides, the viability decrease (inhibition) in assay [6] is 34.5%; in assay [7] it was -4.2%. In addition, the inhibition in assay [8] was -2.23%.
For the compound `Cc1cccc(N(C)C(=S)Oc2ccc3ccccc3c2)c1`, the insulin secretion stimulation in assay [1] was 0.4%. For the same compound, the viability decrease in assay [2] is 50% (active). For the same compound, the tube area decrease in assay [3] was -39%. Further, the GLP1 secretion stimulation in assay [4] was -2.7%. For the same compound, in assay [5], the inhibition of viability was 58.6% (active). Also, the viability decrease (inhibition) in assay [6] is 35.1%; in assay [7], 56.8% (active). The inhibition in assay [8] is 6.26%.
As to `CN(C)c1ccc(C(=C2C=CC(=[N+](C)C)C=C2)c2ccc(N(C)C)cc2)cc1`, the insulin secretion stimulation in assay [1] is -0.2%. Also, the viability decrease in assay [2] is 104% (active). The tube area decrease in assay [3] was 108% (active). The GLP1 secretion stimulation in assay [4] is -16%. The inhibition of viability in assay [5] is 103% (active). Moreover, the figures for the viability decrease (inhibition) in assay [6] and in assay [7] were 146% (active) and 106% (active), respectively. Also, the inhibition in assay [8] was 5.37%.
In the case of `CCN(CC)CCNc1ccc(CO)c2sc3ccccc3c(=O)c12`, the insulin secretion stimulation in assay [1] is 0.6%. In assay [2], the viability decrease is 24.4%. In addition, in assay [3], the tube area decrease was 76% (active). Besides, in assay [4], the GLP1 secretion stimulation is 10.2%. Also, in assay [5], the inhibition of viability is 78.1% (active). For the same compound, the results for the viability decrease (inhibition) in assay [6] and in assay [7] were 74.7% (active) and 35.6%, respectively. For the same compound, the inhibition in assay [8] is 7.31%.
In the case of `CCCCCN(CCCCC)C(=O)C(CCC(=O)O)NC(=O)c1ccc(Cl)c(Cl)c1` (centres undefined), the insulin secretion stimulation in assay [1] was 2.8%. Besides, in assay [2], the viability decrease was -12.2%. In addition, the tube area decrease in assay [3] was 4.7%. Moreover, the GLP1 secretion stimulation in assay [4] was 6.6%. Moreover, the inhibition of viability in assay [5] was 4.6%. For the same compound, the viability decrease (inhibition) was 40.9% in assay [6] and 38.9% in assay [7]. In assay [8], the inhibition is 2.64%.
As for `Nc1ncnc2c1ncn2[C@@H]1O[C@H](CO)[C@@H](O)[C@H]1O`, in assay [1], the insulin secretion stimulation was 2.7%. For the same compound, the viability decrease in assay [2] was 41.9%. Also, the tube area decrease in assay [3] is 30.3%. The GLP1 secretion stimulation in assay [4] was -0.1%. Further, in assay [5], the inhibition of viability is 33.7%. Further, the viability decrease (inhibition) is 27% in assay [6] and 19.1% in assay [7]. Further, in assay [8], the inhibition is 2.2%.
Take `CC[C@]12CCCN3CCc4c(n(c5ccccc45)[C@@](O)(C(=O)OC)C1)[C@@H]32`: the insulin secretion stimulation in assay [1] was -1.7%. In assay [2], the viability decrease was -2.5%. Further, the tube area decrease in assay [3] was 25.6%. Further, the GLP1 secretion stimulation in assay [4] was -2.6%. In addition, the inhibition of viability in assay [5] was -43.9%. The viability decrease (inhibition) is 0.1% in assay [6] and -31.5% in assay [7]. The inhibition in assay [8] is -2.98%.
Turning to `C[C@H]1O[C@@H](n2cc(F)c(=O)[nH]c2=O)[C@H](O)[C@@H]1O`, the insulin secretion stimulation in assay [1] is -1.2%. Besides, the viability decrease in assay [2] is 29.5%. Besides, in assay [3], the tube area decrease was 22.2%. For the same compound, in assay [4], the GLP1 secretion stimulation was -2.6%. Further, the inhibition of viability in assay [5] was 59.6% (active). The viability decrease (inhibition) was 20.6% in assay [6] and 8.35% in assay [7]. Further, the inhibition in assay [8] was -6.33%.

As a reminder, the inhibition is the change of the read-out against control, counted positive when it falls.
